Where “and” joins values, the source holds several entries; their conditions need not be identical. Equal entries are not always repeated. The whole screen tested about 260,000 compounds, of which about 1,500 (0.58%) were called active. Not shown: some 5% with an inconclusive outcome.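 How the source made its calls: active means inhibition above a set limit at one or more doses, reproduced on every date tested; inconclusive means results disagree between test dates, or hit never tested in dose response; inactive means the rest.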 The list is a sample of the results. Entries with a potency or affinity are not part of this list.
molecular target: Virion infectivity factor (Human immunodeficiency virus type 1 group M subtype B (isolate BH10)) + Virion infectivity factor (Human immunodeficiency virus type 1 group M subtype B (isolate BRU/LAI)) + Virion infectivity factor (Human immunodeficiency virus type 1 group M subtype B (isolate PCV12)) + Virion infectivity factor (Human immunodeficiency virus type 1 group M subtype B (isolate HXB2)) + DNA dC->dU-editing enzyme APOBEC-3G (Homo sapiens) (UniProt P69720+P69721+P69722+P69723+Q9HC16); assay: inhibitors of Vif binding to APOBEC3G peptide, primary screen, biochemical, TR-FRET, GST-Vif 1-94, biotin-A3G peptide, dose response retest (AID 1117319); settings: hits give high values;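 further: Vif residues 1-94 fused to GST binding biotinylated APOBEC3G peptide 110-148; 0% = full assay without inhibitor and 100% = GST in place of GST-Vif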

inhibition, inactive:
COC(=O)c1ccc(Cn2nc(C)c(Cl)c2C)o1 3.48%
Clc1cccc(CON/C=N/c2ncnc3sccc23)c1 -6.38%
CC(=O)Nc1ccccc1OCC(=O)NCCC1=CCCCC1 -8.53%
CCN(CC)c1ccc2c(C)c(Cl)c(=O)oc2c1 -11.9%
CCN(CC)c1ccc2cc(C=O)c(=O)oc2c1 24.5%
CC(C)N=C1SCC(C)(/C=N/O)S1 (stereo not drawn) 5.98%
O=C1[C@@H]2C(Cc3ccc(O)cc3)NC3(C(=O)Nc4ccc(F)cc43)[C@@H]2C(=O)N1c1ccccc1 (stereo partly drawn) -9.27%
O=C1[C@@H]2[C@H](Cc3ccc(O)cc3)N[C@]3(C(=O)Nc4ccccc43)[C@@H]2C(=O)N1c1ccc(F)cc1 3.97%
CCN=C1SC(CC(N)=O)C(=O)N1CC (stereo not drawn) 9.83%
Cc1nc(N2CCN(C(=O)c3ccco3)CC2)nc2c1C(=O)CC(C)C2 (stereo not drawn) -2.42%
COc1ccc(Cl)cc1NC(=O)c1cnccn1 3.9%
Cc1nc(N)c(C#N)c(-c2ccc3c(c2)OCO3)c1C -4.59%
Cc1c(C)n(C(=O)CSc2ncn[nH]2)c2ccccc12 -2.61%
Cc1[nH]c2ccccc2c1C(=O)CSc1nc2ccccc2[nH]1 30.3%
CC(=O)c1ccc(NC(=O)c2cnn3ccccc23)cc1 1.77%
CSc1cccc(NC(=O)c2cnn3ccccc23)c1 1.6%
COc1ccc(N2CCN(C(=O)CSc3ncn[nH]3)CC2)cc1 7.54%
COc1ccc(-n2nnnc2/C=C/Nc2cc(C(F)(F)F)ccc2OC)cc1 -7.87%
C=C(C1=CCN(S(=O)C(C)(C)C)[C@H]1CCO)c1ccccc1 (stereo partly drawn) -5.4%
Cc1nc2cc(-c3ccccc3)nn2c(C)c1CCC(=O)N1CCN(c2ccccc2)CC1 -3.02%
Cc1nc2nc(C)c(CCC(=O)N3CCN(c4ccccn4)CC3)c(C)n2n1 8.31%
Cc1ccc(/C=N/n2cnc3sc4c(c3c2=O)CCCC4)o1 8.22%
CC(C)N(C(=S)Nc1cccnc1)c1ccccc1 4.04%
CCN(C(=S)Nc1cccnc1)c1ccccc1 -9.76%
O=[N+]([O-])c1ccccc1N/N=C/c1ccc2c(c1)OCO2 26.8%
Cc1c(-c2ccccc2)nc2ccccc2c1C(=O)NCc1cccs1 10.6%
Cc1ccc(NC(=O)c2cc3nc(C)cc(C)n3n2)cc1 3.27%
COc1cc(NC(=O)c2cnn3c(C)cc(C)nc23)c(OC)cc1Cl 0.24%
COc1cc(C2c3c([nH]c(=O)[nH]c3=O)Nc3ccc4ccccc4c32)cc(OC)c1OC (stereo not drawn) 1.71%
CCC(=O)N(c1nnc(SCC(=O)Nc2sccc2C(N)=O)s1)C1CC1 4.16%
O=C(O)CCC(=O)Nc1ccc(C(=O)OC2CCCCC2)cc1 9.06%
CCN(CC)C(=O)c1ccc(C)c(Br)c1 -4.6%
Fc1ccc2c(c1)C1C=CCC1C(c1cc3c(cc1Br)OCO3)N2 (stereo not drawn) 1.91%
O=C(OC1CCCCC1)c1ccc(NC(=O)C2CCCCC2)cc1 2.8%
CCN(CC)C(=O)c1ccc(-c2ccccc2)cc1 3.81%
CCOC(=O)c1ccc2c(c1)C(=O)N(C1CCCCC1)C2=O 6.81%
O=C1CN(C(=O)c2c(F)cccc2F)C(c2ccccc2)c2cc(Br)ccc2N1 (stereo not drawn) -0.06%
CCOC(=O)c1ccc2nc(C)c3c(c2c1)OC(C)C3 (stereo not drawn) -3.24%
CN1CC(=O)N(CC(=O)Nc2ccc(N3CCOCC3)cc2)C1=O -19.5%
O=C1OC(Cc2ccccc2)(c2ccccc2)c2ccccc21 (stereo not drawn) 3.92%
CN(C(=O)Cn1nnc(-c2cccnc2)n1)C1CCCCC1 8.32%
CCOP(=O)(OCC)C(NC(=O)Nc1ccc(C)c(Cl)c1)c1ccccc1 (stereo not drawn) 1.69%
COc1cc(/C=N/N=C(\N)c2nonc2N)cc(OC)c1O 16.4%
CCCc1nn2c(=O)cc(O)nc2s1 3.77%
CCCNc1nc(C)c(C(C)=O)cc1C#N 29.1%
Cc1nn(C)c(Oc2cccc(C(F)(F)F)c2)c1C#N 1.09%
CNc1nc(C)c(C(=O)c2ccc(Cl)cc2)s1 -4.16%
CCC(NC(=O)c1ccccc1NC(=O)c1ccc(C)cc1)C(=O)O (stereo not drawn) 2.64%
Cc1ccc2c(c1)C(c1ccccc1)N(C(=O)C(C)C)CC(=O)N2 (stereo not drawn) 1.62%
Cc1ccc2c(c1)C(c1ccc(F)cc1)N(C(=O)C1CC1)CC(=O)N2 (stereo not drawn) -2.57%
CC(=O)c1ccc2c(c1)CCN2 9.69%
CC(=O)c1ccc(N2CCC(C(=O)O)CC2)cc1 6.29%
COC(=O)c1cc(=O)nc2scc(C)n12 5.72%
C=C1[C@@H](C)C2[C@H](Cc3ccccc3)NC(=O)[C@]23OC(=O)CC[C@H](O)CCC[C@H](C)C/C=C/[C@H]3[C@@H]1O (stereo partly drawn) 6.17%
CC(C)OP(=O)(c1ccc(N(C)C)cc1)C(O)c1ccc(N(C)C)cc1 (stereo not drawn) -8.7%
CC(C)COP(=O)(OCC(C)C)C(O)c1ccc(N(C)C)cc1 (stereo not drawn) 12.4%
O=C(O)c1ccc2c(c1)C(=O)N(c1cccc(S(=O)(=O)Nc3cccc(C(F)(F)F)c3)c1)C2=O 25.9%
CCOC(=O)C1=C(C)N=C2SC(C(=O)OC)=CC(=O)N2C1c1cccc(OC)c1 (stereo not drawn) 0.81%
CCOC(=O)C1=C(C)N=C2SC(C(=O)OC)=CC(=O)N2C1c1ccc(OC)cc1 (stereo not drawn) 7.8%
N#Cc1ccc(N2CCCNCC2)nc1 -3.01%
COc1ccc2oc(C(=O)N3CCCc4ccccc43)c(C)c2c1 0.82%
CC1CCC(NC(=O)C2CCN(c3nc4ccccc4s3)CC2)CC1 (stereo not drawn) 7.57%
CN(C)c1ccc(CN2CCCCCC2)cc1 8.55%
CC1CCCCN1Cc1ccc(N)cc1 (stereo not drawn) -2.03%
COc1ccc(C2NC(Cc3ccccc3)(C(=O)O)C3C(=O)N(c4ccccc4OC)C(=O)C23)cc1 (stereo not drawn) -0.26%
CCOC(=O)c1cnc2nc(SC)nn2c1N 4.24%
C=CCn1c(N2CCOCC2)nc2c1c(=O)[nH]c(=O)n2C 1.7%
COCCn1c(Sc2nc(C)cs2)nc2c1c(=O)[nH]c(=O)n2C -3.29%
C=CCn1c(N2CCCC2)nc2c1c(=O)[nH]c(=O)n2C -1.68%
C=CCn1c(Sc2nnc(C)s2)nc2c1c(=O)[nH]c(=O)n2C 3.94%
CC(=O)Nc1ccc(NC(=S)NC(=O)C2CC2)cc1 0.52%
CC(=O)Nc1ccc(NC(=O)CN2CCN(c3ccccn3)CC2)cc1 -2.22%
Cn1nc(C(=O)Nc2ccccc2N2CCCC2)c2ccccc2c1=O 1.83%
COc1ccccc1/C=c1\sc2nc(-c3ccco3)nn2c1=O 31.4%
O=c1nc2s/c(=C\c3ccco3)c(=O)n2nc1Cc1ccc(F)cc1 23.6% and -1.42%
CCCOc1ccc(/C=c2\sc3nc(-c4ccco4)nn3c2=O)cc1OCC 8.17%
COc1ccccc1/C=C/C=c1\sc2nc(=O)c(Cc3ccccc3)nn2c1=O 26.2%
CCCOc1ccc(/C=c2\sc3ncnn3c2=O)cc1 3.82%
COc1cccc(/C=c2\sc3nc(-c4cccs4)nn3c2=O)c1OC 21.5%
COc1ccc(OC)c(/C=c2\sc3nc(-c4cccs4)nn3c2=O)c1 10.3%
Cc1ccc(/C=c2\sc3nc(-c4cccnc4)nn3c2=O)cc1 8.43%
COc1ccc(/C=C2\S/C(=N/S(=O)(=O)c3cccs3)NC2=O)cc1 7.65%
CCCNC(=O)CN1C(=O)NC(CCc2ccccc2)C1=O (stereo not drawn) -6.24%
NC(=O)c1cc(S(=O)(=O)NCCCc2ccccc2)cs1 3.6%
COc1ccc(Nc2nc(C)cc(=O)[nH]2)c(OC)c1 10.4%
COC(=O)C1=C(N)OC2=C(C(=O)CC(C)(C)C2)C1c1cccs1 (stereo not drawn) 12.5%
CCOC(=O)C1=C(N)OC2=C(C(=O)CCC2)C1c1cccs1 (stereo not drawn) 1.36%
COc1cc(/C=N/N=C(/C(=O)c2ccccc2)c2ccccc2)cc(OC)c1O 1.68%
O=C(C(=NNc1ccccc1)c1ccccc1)c1ccccc1 -6.13%
Oc1ccccc1C=NNC(=S)NN=Cc1ccccc1O -0.1%
Oc1ccccc1/C=N/Nc1ccccc1 3.4%
O=C1C=CC(=O)N1CCCCCCCCCCN1C(=O)C=CC1=O -0.57%
O=S(=O)(NC1CCCC1)c1ccc(F)cc1F 21.1%
COc1ccc(C(=O)NC(C)c2nnc(SCC(=O)Nc3nc(C)cs3)n2C)cc1 (stereo not drawn) 5.71%
COc1cc(NS(=O)(=O)c2ccc(NC(=O)/C=C/c3ccc([N+](=O)[O-])cc3)cc2)ncn1 7.89%
CN1C(=O)CSC1=Nc1cccc(C(=O)O)c1 -5.13%
CN1C(=O)/C(=C/c2ccco2)SC1=Nc1ccc(N2CCOCC2)cc1 25%
CCCCn1c(N)c(N(CCC(C)C)C(=O)CSc2nnc(C)s2)c(=O)[nH]c1=O 2.42%
